Compound activity (PubChem)
Most compounds without a hit are left out; they make up all but 10% or so of the library.
hNpr1 antagonist: Natriuretic polypeptide receptor (hNpr1) antagonism - Primary qHTS. Atrial natriuretic peptide receptor 1 (Homo sapiens), P16066. AID 1347048, 2019. Potency, µM (highest dose often 46.3 µM), usual class: inhibitors. HEK293 hNpr1 GloSensor cGMP, ANP-stimulated luminescence. 76,000 compounds, 1.6% hits; calls by dose curve; further: nearly all actives have a fitted effect of over 60% in size
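Compound pre-incubated 30 min at room temperature on GloSensor-loaded HEK293 cells stably carrying hNpr1 and the pGS-40F cGMP biosensor. Stimulation uses hNppA at 0.1 nM final; luminescence is taken at baseline and 20 min post-agonist.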
FLuc inh: Firefly luciferase inhibition profiling of diverse chemical library using quantitative high-throughput screening | 76,000 compounds, 2.5% hits | AID 1347043, 2019 | Luciferin 4-monooxygenase (Photinus pyralis), P08659 | purified P. pyralis luciferase, luminescence, biochemical | Potency, µM (top dose mostly 115 µM), actives largely listed as inhibitors; further: nearly all actives have a fitted effect of over 65% in size
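Purified P. pyralis luciferase (10nM final) in 50mM Tris acetate pH 7.5, 10mM Mg acetate, 0.01% Tween-20, 0.05% BSA with 10uM D-luciferin and 10uM ATP. Compounds titrated qHTS. Luminescence imaged on CCD.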
3T3 cytotox: Cytotoxic Profiling in NIH 3T3 Cell Line of Diverse Libraries Using Quantitative High-Throughput Screening | Potency, µM (series often up to 96.7 µM), actives largely listed as inhibitors | NIH 3T3 viability, CellTiter-Glo ATP luminescence, 48-72 h | 94,000 compounds, 4.3% hits; further: nearly all actives have a fitted effect of over 55% in size
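Mouse fibroblast NIH 3T3 cells, 400 per well, received compound via pintool and were incubated for 48 or 72 hr prior to CellTiter-Glo ATP luminescence measurement.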
GPT2 inhibitor: Primary qHTS assay for inhibitors of Glutamate pyruvate transaminase 2 (GPT2); Alanine aminotransferase 2 (Homo sapiens), Q8TD30; Recombinant GPT2, coupled pyruvate oxidase/HRP Amplex Red fluorescence; Potency, µM (highest dose often 57.7 µM), actives largely listed as inhibitors; 100,000 compounds, 0.25% hits; further: nearly all actives have a fitted effect of over 60% in size
Target sequence (Q8TD30 whole entry, looked up): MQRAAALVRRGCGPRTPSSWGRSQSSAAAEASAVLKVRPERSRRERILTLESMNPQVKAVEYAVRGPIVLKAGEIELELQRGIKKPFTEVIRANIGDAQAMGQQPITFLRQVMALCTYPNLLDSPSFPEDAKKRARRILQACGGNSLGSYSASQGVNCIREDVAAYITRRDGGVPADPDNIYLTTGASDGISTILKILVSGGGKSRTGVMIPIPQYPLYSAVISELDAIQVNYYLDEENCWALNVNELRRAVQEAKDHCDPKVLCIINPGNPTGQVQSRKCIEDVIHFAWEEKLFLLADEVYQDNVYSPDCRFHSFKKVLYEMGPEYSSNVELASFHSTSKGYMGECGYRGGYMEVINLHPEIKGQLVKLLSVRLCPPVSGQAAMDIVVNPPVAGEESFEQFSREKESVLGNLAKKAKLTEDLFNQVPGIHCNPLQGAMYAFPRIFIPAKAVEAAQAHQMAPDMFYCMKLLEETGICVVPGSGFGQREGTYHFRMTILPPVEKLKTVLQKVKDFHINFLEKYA
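Inhibition is scored from Amplex Red fluorescence generated when pyruvate oxidase and HRP act on pyruvate released by GPT2. Reactions contain 10ng/uL enzyme, 250uM a-KG and 2mM L-alanine and run 30 min at room temperature.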
HEK cytotox: Cytotoxic Profiling in HEK 293 Cell Line of Diverse Libraries Using Quantitative High-Throughput Screening; HEK 293 viability, ATP luminescence (CellTiter-Glo), 48-72 h; Potency, µM (doses to about 115 µM), actives largely listed as inhibitors; 94,000 compounds, 6.6% hits; further: nearly all actives have a fitted effect of over 60% in size
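Luminescence from cellular ATP, measured with CellTiter-Glo, indicates HEK 293 viability. Cells plated at 250 cells/well are treated with compound for 48 or 72 hr at 37 degree Celsius before reagent addition.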
Numbers stand for hits; ! = not active in a repeat. Unless noted, the call rests on the fitted dose curve; in most records, active means well fitted curve in the direction sought with a large enough effect; inconclusive means small, poorly fitted or top-dose-only effect, or another doubt; inactive means no such curve, though single readings can be large; an effect the other way counts as inactive or inconclusive.

How did COC(=O)c1ccc(COC[C@@H]2CN(C(C)C)S(=O)(=O)[C@H]2c2ccccc2)cc1 do in these assays?
3T3 cytotox: inconclusive; HEK cytotox: 40µM

How did O=C1N(c2ccccc2)c2ccccc2C12CCN(Cc1cccc3ccccc13)C2 (centres undefined) do in these assays?
3T3 cytotox: inconclusive; GPT2 inhibitor: inactive; HEK cytotox: inconclusive

How did O=C(Cc1cccc(Cl)c1)N1CCC2(C1)C(=O)N(CCc1ccccc1)c1ccccc12 (centres undefined) do in these assays?
hNpr1 antagonist: inactive; FLuc inh: inactive; 3T3 cytotox: 45µM!; GPT2 inhibitor: inactive; HEK cytotox: 32µM

What do the screens show for `Cc1cnc(C2CC2)n1C1CCN(Cc2cn(C)c3ccccc23)C1` (centres undefined)?
3T3 cytotox: inconclusive; GPT2 inhibitor: inactive; HEK cytotox: inconclusive

What do the screens show for `O=C(N1CCCC1c1nc(CCOc2ccc(F)cc2)no1)C1(c2ccccc2)CC1` (centres undefined)?
hNpr1 antagonist: inactive; FLuc inh: inactive; 3T3 cytotox: inconclusive; GPT2 inhibitor: inactive; HEK cytotox: inconclusive

How did Cc1cc2cc(-c3c(C)noc3C)nc(N3CCN(c4ccccn4)CC3)c2o1 do in these assays?
hNpr1 antagonist: inactive; FLuc inh: inactive; 3T3 cytotox: 28µM; GPT2 inhibitor: inconclusive; HEK cytotox: 13µM

What do the screens show for `COc1ccc2c(c1)CN(CC=C(C)C)C(=O)CCN2CC(O)COc1ccccc1` (centres undefined)?
3T3 cytotox: inconclusive; HEK cytotox: 79µM

How did NC(=O)C1CCCN(Cc2ccc(-c3cnc4c(OCc5ccccc5)nccn34)cc2)C1 (centres undefined) do in these assays?
hNpr1 antagonist: inactive; FLuc inh: 45µM; 3T3 cytotox: 40µM; GPT2 inhibitor: inactive; HEK cytotox: 45µM

How did O=C(Cc1ccccc1)Nc1cc(-c2cccnc2)nn1-c1ccccc1 do in these assays?
3T3 cytotox: inconclusive; GPT2 inhibitor: inactive; HEK cytotox: inconclusive

How did COc1ccc(CN2CC(O)CN(C(=O)Cc3ccccc3)CC2=O)cc1 (centres undefined) do in these assays?
3T3 cytotox: inconclusive; HEK cytotox: inactive

How did Cc1ccc(NC(=O)Cn2c(-c3ccc(Cl)cc3)nc(C)c(CCO)c2=O)c(C)c1 do in these assays?
hNpr1 antagonist: inactive; FLuc inh: inactive; 3T3 cytotox: inactive; GPT2 inhibitor: inactive; HEK cytotox: inactive

How did O=C(OCc1ccccc1)N1CCOCC12CCN(Cc1cccs1)CC2 do in these assays?
hNpr1 antagonist: inactive; FLuc inh: inactive; 3T3 cytotox: 28µM; GPT2 inhibitor: inactive; HEK cytotox: inconclusive

What do the screens show for `COc1cccc(CN2CC3(C2)C(=O)N(Cc2ccccc2Cl)C(=O)[C@@H]2C[C@@H](O)CN23)c1`?
hNpr1 antagonist: inactive; FLuc inh: inactive; 3T3 cytotox: inconclusive; GPT2 inhibitor: inconclusive; HEK cytotox: inconclusive

Results for CNC(=O)c1cc(C2CC2)nc2onc(C3CCN(C(=O)c4ccc(OC)cc4)CC3)c12 ?
3T3 cytotox: inactive; HEK cytotox: inconclusive

Results for O=C(Cc1ccccc1F)N1CCC2(CC1)CN(C1CCC1)CC2CO (centres undefined) ?
hNpr1 antagonist: inactive; FLuc inh: inactive; 3T3 cytotox: inconclusive; GPT2 inhibitor: inactive; HEK cytotox: inconclusive

How did Cc1cc(N2CCC(NCc3noc(C)n3)CC2)nc(-c2ccccc2O)n1 do in these assays?
hNpr1 antagonist: inactive; FLuc inh: inactive; 3T3 cytotox: inconclusive; GPT2 inhibitor: inactive; HEK cytotox: inconclusive

What do the screens show for `Cc1nn(-c2ccccc2)c2c1C(C(C)C)N(C1CN(C(=O)c3ccc(Cl)cc3)C1)C2=O` (centres undefined)?
3T3 cytotox: inconclusive; HEK cytotox: 32µM

How did CN(Cc1cccc(-n2cccn2)c1)Cc1nc(-c2cccs2)no1 do in these assays?
hNpr1 antagonist: inactive; FLuc inh: inactive; 3T3 cytotox: inactive; GPT2 inhibitor: inactive; HEK cytotox: 79µM
